Compound activity: PubChem, several laboratories
Insulin prom inh: inhibitors of insulin promoter-driven GFP, primary screen, imaging, TRM-6 cells (human fetal islet line), eGFP reporter, cell count | hit rate 0.9% among 130,000 | AID 1273, 2008 | inhibition, % at 2 µM | reporter expression induced with tamoxifen;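 active means inhibition above the mean plus 3 SD, with well images judged a real hit on visual review, cut at about 60% in these data, passing the limit was not always enough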
Cl transport mod: KCC2 cotransporter modulators, thallium flux, primary screen, cell-based, HEK293 KCC2, FluoZin-2 fluorescence, MLSMR | Solute carrier family 12 member 5 (Homo sapiens), Q9H2X9 | B-score of Tl+ flux slope (higher = more flux/activation; lower = inhibition) at 10 µM | KCC2 cells, thallium flux FluoZin-2 fluorescence | hit rate 2.2% among 190,000;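 active means thallium flux slope and its plate-corrected score both differing from the plate sample mean at a set confidence after two filtering rounds, in either direction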;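 further: slope of fluorescence scaled to starting intensity during 10 to 20 s after thallium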
Insulin prom up: insulin promoter activators in MIN6 cells, imaging, high-content screening, mouse beta cells; MIN6 insulin promoter-GFP reporter; active compounds read high; z-score at 5 µM; hit rate 0.3% among 190,000;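 active means z-score above 3 at 5 µM with at least 500 cells counted in the well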
L major viab: Leishmania major promastigote growth inhibition, primary screen; inhibition, % at 10 µM; hit rate 9% among 200,000; Leishmania major promastigotes, resazurin fluorescence viability; in the data active means inhibition above about 50%;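 further: promastigotes grown with compound for 44 hours at 28 °C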
WT yeast gro inh: growth inhibition of WT strain, primary screen, mitochondrial fusion inhibitor project, WT and mutant strains, chemical genetic | mitochondrial fusion phenotypic screen | AID 1362, 2008 | inhibition, % at 10 µM | hit rate 2.1% among 190,000; in the data active means inhibition above about 58%; tested in S. cerevisiae
ROMK mod: ROMK potassium channel modulators, primary screen, cell-based, thallium flux, MLSMR library; ATP-sensitive inward rectifier potassium channel 1 (Homo sapiens), P48048; Tet-inducible ROMK, thallium flux fluorescence; actives lie on both sides; B-score at 10 µM; hit rate 2% among 130,000; AID 1918, 2009;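 active means signal ratio slope over the read window, or its plate-corrected B-score, at least 3 SD from the plate mean, either direction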;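 further: B-score of the F/F0 ratio slope over 7 to 12 s after thallium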
Starred values were filed as active, the others as inactive; · = no result given. A selection: hits, their analogues and other compounds. The true share with any hit is near 12%.

SMILES | Insulin prom inh | Cl transport mod | Insulin prom up | L major viab | WT yeast gro inh | ROMK mod
CC(C)(C)C(=O)NC(=S)Nc1sc2c(c1C#N)CCCCC2 | · | -0.023 | 1 | 12 | 3 | 0.18
Cc1cc(Sc2nc(NC(C)C)nc(NC(C)C)n2)nc(Cl)n1 | 17 | 0.039 | -0.56 | 0 | 12 | 1
CCCC(c1nnnn1CC1CCCO1)N1CCN(c2cc(Cl)ccc2C)CC1 (stereo not drawn) | · | · | -0.36 | 18 | 65* | 0.41
COc1ccc(-n2ncc3c(N4CCN(Cc5ccccc5)CC4)ncnc32)cc1 | · | -2.2 | -1.4 | 67* | 48 | 0.21
O=c1c(-c2ccc([N+](=O)[O-])cc2)coc2c(O)c(O)ccc12 | · | -0.53 | · | · | · | 0.21
CN1CCN(C(=O)c2cc(-c3cccc(Cl)c3)on2)CC1 | · | · | -0.32 | 8 | 2 | -0.45
C[n+]1cccc(C2C(C#N)=C(N)Oc3c2ccc2ccccc32)c1 (stereo not drawn) | · | 0.86 | 1 | · | · | -0.011
CCN(CC)CCNC(=O)/C(=C/c1cn(C)c2ccccc12)NC(=O)c1ccc(OC)c(OC)c1 | · | 0.34 | 0.31 | · | · | ·
CCOP(=O)(c1ccc(N(C)C)cc1)C(O)c1ccccc1 (stereo not drawn) | 22 | 0.13 | -0.59 | -5 | -9 | -0.24
Cn1c(SCC(=O)N2CCCC2)nc2cccnc21 | 0 | -0.068 | 1.8 | 2 | 8 | ·
Cc1nn(-c2ccccc2)c(N)c1N=Nc1ccc2ccccc2c1 | 17 | 0.059 | -0.73 | -1 | 70* | 1.2
COc1ccc(S(=O)(=O)c2nnn(-c3cccc(Cl)c3)c2N)cc1 | -12 | -0.13 | 0.68 | -1 | 4 | -0.91
CC(=O)C1=C(C)OC(N)=C(C#N)C1c1cc2cccc(C)c2nc1Cl (stereo not drawn) | · | -0.035 | -0.22 | 3 | -28 | -0.75
COc1cccc(CNC(=O)C(CCSC)NS(=O)(=O)c2ccc3c(c2)oc(=O)n3C)c1 (stereo not drawn) | -100 | -0.014 | 0.18 | -1 | 20 | ·
COc1ccc(CCN(C(=O)C(F)(F)F)C(C(=O)NC2CCCC2)c2cccs2)cc1OC (stereo not drawn) | 8 | · | 1 | 59* | 12 | ·
CCn1c(CSc2nnc(-c3ccc4c(c3)OCO4)o2)nc2cc(S(=O)(=O)N(C)C)ccc21 | 16 | -0.98 | -2.1 | 9 | 16 | ·
Cc1noc(C)c1CSc1nc2ccccc2[nH]1 | -10 | -0.52 | -0.28 | -2 | -5 | ·
CC1CCN(c2nc3ccccc3nc2N2CCC(C)CC2)CC1 | -3 | 1.5 | -0.08 | -7 | 4 | 0
COc1ccc(/C=C2/CCOC2=O)cc1 | 9 | -0.4 | -0.2 | -6 | -2 | ·
CCN1CCN(c2cc(C)c3cc(NC(=S)N4CC(C)CC(C)C4)ccc3n2)CC1 (stereo not drawn) | · | 1.4 | 0.11 | 100* | 24 | 0.35
Cc1ccc(-c2csc3nc[nH]c(=S)c23)cc1C | · | 43* | 0.01 | 7 | 58 | ·
Cc1cccc(/C=N/NC(=O)c2cc(-c3cccnc3)nc3c2c(C)nn3-c2ccccc2)c1 | · | 0.47 | · | 62* | 17 | ·
CC(C)C(=O)N1CCN(c2ccc([N+](=O)[O-])cc2Cl)CC1 | 27 | 1.4 | -0.11 | 50* | -10 | -0.34
CN(c1ccccc1)S(=O)(=O)c1cccc(C(=O)Nc2nccs2)c1 | · | · | 0.17 | 15 | -6 | -0.98
CCc1nnc(NC(=O)CSc2nnc(-c3ccc(OC)cc3)n2C)s1 | 18 | -0.59 | 0.82 | -8 | 7 | -0.52
SMILES | Insulin prom inh | Cl transport mod | Insulin prom up | L major viab | WT yeast gro inh | ROMK mod
C=CCc1ccccc1OCC(=O)N/N=C/c1ccc(OC(C)=O)cc1OC(C)=O | · | -1.8 | 0.24 | 98* | -5 | 0.34
COc1cc(C(=O)Nc2nc(-c3ccc(F)cc3)cs2)ccc1OCC(=O)N1CCOCC1 | 0 | -2.9 | -0.21 | 96* | 6 | 1.2
Oc1ccc2ccccc2c1C=NCc1cn2ccsc2n1 | · | -0.58 | 0.03 | 95* | 14 | ·
O=C(Oc1ccc2c(=O)c(Oc3ccc4ccccc4c3)coc2c1)c1ccco1 | -27 | · | · | -10 | 29 | ·
Cc1nc(-c2ccccc2)sc1C(=O)/C=C/c1ccc(Cl)cc1 | 11 | 0.38 | · | 63* | -16 | ·
CCn1c(=O)cc(OCC(=O)N2CCCC2)c2ccccc21 | · | 0.34 | -1.2 | -3 | 3 | ·
